Legend:
Test in all cases: log2 ratio of Biotin-Ahx-Ub-VS probe labelling (fragment/DMSO); higher = less target engagement (more negative = stronger competition), active = hit call of the paper (q ≤ 0.05, log2 ratio ≤ -1)
Details in all cases: compound concentration: 200 uM; treatment time: 3 h
[1] = molecular target: T1, USP19 (UniProt O94966)
T1 sequence (whole entry): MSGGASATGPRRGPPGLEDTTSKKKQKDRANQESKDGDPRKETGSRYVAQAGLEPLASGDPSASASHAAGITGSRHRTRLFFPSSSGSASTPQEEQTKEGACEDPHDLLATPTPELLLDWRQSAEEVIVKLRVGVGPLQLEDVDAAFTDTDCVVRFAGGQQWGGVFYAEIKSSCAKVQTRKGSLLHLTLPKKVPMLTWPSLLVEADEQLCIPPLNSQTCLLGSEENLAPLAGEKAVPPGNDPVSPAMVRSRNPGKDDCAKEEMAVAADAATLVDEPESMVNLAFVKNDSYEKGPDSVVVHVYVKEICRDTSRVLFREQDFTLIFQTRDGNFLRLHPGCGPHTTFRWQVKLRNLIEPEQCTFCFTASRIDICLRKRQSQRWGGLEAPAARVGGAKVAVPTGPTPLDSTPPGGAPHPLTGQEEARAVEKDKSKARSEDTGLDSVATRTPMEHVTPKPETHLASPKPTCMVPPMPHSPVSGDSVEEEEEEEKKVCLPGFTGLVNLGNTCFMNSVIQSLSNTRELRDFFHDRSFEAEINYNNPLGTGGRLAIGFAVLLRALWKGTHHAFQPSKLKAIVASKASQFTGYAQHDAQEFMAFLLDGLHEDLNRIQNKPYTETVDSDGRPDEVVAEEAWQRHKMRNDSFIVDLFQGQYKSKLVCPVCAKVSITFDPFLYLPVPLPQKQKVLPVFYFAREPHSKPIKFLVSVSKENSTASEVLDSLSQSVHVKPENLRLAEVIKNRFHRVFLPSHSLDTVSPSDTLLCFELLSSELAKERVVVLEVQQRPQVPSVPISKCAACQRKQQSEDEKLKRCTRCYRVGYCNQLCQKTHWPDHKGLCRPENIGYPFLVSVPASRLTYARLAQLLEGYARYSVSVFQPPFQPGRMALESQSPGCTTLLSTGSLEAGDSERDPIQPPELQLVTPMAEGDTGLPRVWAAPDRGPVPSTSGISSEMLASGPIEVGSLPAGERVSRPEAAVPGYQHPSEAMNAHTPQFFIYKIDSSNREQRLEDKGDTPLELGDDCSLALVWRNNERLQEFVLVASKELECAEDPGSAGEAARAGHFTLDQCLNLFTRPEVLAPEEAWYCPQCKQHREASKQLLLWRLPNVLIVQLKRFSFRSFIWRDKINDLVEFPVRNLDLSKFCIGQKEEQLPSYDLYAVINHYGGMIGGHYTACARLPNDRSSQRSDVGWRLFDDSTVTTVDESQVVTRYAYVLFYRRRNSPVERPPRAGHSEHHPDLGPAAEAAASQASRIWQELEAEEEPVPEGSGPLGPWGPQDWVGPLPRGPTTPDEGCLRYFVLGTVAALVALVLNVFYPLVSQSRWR
Procedure, shortened: (§1)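 Average log2 ratios of fragment over vehicle were obtained by unpaired t-test from global-median-normalised Spectronaut label-free quantities. Proteins with ≥2 unique peptides were included. HEK293T lysate (495 µg per sample) was treated in triplicate with fragment at 200 µM or vehicle for 3 h, then with Biotin-Ahx-Ub-VS at 0.5 µM final for 1 h, and labelled DUBs were NeutrAvidin-enriched and run by diaPASEF LC-MS/MS.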

[2] = molecular target: USP24 (UniProt Q9UPU5)
Sequence of USP24 (Q9UPU5 whole entry): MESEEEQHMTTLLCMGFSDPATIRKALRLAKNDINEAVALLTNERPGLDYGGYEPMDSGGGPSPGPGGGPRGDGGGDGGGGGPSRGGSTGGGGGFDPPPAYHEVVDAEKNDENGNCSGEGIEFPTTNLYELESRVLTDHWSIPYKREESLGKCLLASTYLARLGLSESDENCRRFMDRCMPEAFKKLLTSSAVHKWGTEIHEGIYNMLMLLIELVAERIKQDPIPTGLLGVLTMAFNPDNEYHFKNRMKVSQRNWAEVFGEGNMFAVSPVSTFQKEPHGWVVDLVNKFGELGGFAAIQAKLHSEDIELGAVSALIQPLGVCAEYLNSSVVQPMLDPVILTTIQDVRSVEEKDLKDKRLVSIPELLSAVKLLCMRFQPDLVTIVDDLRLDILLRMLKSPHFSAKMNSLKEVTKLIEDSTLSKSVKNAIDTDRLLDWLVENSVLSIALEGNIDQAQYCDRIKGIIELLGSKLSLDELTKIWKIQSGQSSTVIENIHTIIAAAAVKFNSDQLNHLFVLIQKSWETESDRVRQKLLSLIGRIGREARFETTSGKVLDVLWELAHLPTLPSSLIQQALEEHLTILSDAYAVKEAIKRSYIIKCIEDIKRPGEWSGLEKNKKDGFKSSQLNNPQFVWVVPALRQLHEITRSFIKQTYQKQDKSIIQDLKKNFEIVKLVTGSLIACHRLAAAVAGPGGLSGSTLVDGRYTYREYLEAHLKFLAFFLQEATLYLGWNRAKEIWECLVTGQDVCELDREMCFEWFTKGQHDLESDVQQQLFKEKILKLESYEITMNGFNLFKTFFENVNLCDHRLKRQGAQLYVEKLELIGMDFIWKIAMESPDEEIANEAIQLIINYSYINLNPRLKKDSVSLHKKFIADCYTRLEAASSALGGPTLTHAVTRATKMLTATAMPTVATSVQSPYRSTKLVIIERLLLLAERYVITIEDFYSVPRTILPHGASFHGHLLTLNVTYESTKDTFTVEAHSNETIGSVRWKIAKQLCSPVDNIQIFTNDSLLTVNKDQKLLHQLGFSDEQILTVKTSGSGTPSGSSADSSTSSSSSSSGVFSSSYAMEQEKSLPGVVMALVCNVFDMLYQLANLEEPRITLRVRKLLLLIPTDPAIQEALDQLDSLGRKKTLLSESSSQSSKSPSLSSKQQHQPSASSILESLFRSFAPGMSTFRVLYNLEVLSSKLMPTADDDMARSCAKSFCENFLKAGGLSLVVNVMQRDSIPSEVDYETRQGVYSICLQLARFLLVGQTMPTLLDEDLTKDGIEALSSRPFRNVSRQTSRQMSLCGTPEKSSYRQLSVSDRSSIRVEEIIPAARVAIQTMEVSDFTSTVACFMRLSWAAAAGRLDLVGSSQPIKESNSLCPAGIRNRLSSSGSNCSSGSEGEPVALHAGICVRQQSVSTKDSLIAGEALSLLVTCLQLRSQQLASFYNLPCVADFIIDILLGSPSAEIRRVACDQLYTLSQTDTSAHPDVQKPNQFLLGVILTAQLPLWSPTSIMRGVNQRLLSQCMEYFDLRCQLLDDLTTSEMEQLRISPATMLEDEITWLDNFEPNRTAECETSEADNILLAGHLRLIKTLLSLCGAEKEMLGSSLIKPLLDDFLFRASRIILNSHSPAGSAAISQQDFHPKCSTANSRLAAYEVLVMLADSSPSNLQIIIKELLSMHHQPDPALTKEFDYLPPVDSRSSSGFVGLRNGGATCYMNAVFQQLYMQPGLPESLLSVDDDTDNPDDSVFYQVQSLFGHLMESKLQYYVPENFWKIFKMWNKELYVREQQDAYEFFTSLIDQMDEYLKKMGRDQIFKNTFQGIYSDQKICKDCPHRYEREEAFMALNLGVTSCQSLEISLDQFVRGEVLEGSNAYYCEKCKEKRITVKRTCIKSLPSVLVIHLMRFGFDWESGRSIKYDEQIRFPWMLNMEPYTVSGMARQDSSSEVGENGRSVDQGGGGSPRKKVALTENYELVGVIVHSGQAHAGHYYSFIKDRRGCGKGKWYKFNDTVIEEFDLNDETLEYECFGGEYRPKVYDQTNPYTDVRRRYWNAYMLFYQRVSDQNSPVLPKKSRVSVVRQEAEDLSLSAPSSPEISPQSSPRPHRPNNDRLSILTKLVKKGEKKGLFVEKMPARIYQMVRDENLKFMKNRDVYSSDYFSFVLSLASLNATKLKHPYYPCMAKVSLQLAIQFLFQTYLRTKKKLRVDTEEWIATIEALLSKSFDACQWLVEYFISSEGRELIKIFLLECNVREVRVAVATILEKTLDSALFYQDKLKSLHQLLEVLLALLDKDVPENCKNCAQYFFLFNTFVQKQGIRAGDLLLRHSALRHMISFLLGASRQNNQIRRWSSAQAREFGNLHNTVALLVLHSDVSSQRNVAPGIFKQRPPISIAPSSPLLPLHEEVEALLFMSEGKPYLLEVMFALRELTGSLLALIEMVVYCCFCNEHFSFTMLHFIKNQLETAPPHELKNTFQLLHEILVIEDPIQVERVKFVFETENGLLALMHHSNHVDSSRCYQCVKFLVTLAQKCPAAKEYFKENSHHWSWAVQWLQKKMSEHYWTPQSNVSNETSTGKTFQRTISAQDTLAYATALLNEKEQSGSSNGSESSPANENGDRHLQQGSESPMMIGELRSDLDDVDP
Procedure, shortened: as §1

[3] = molecular target: T2, USP25 (UniProt Q9UHP3)
T2 sequence (whole entry): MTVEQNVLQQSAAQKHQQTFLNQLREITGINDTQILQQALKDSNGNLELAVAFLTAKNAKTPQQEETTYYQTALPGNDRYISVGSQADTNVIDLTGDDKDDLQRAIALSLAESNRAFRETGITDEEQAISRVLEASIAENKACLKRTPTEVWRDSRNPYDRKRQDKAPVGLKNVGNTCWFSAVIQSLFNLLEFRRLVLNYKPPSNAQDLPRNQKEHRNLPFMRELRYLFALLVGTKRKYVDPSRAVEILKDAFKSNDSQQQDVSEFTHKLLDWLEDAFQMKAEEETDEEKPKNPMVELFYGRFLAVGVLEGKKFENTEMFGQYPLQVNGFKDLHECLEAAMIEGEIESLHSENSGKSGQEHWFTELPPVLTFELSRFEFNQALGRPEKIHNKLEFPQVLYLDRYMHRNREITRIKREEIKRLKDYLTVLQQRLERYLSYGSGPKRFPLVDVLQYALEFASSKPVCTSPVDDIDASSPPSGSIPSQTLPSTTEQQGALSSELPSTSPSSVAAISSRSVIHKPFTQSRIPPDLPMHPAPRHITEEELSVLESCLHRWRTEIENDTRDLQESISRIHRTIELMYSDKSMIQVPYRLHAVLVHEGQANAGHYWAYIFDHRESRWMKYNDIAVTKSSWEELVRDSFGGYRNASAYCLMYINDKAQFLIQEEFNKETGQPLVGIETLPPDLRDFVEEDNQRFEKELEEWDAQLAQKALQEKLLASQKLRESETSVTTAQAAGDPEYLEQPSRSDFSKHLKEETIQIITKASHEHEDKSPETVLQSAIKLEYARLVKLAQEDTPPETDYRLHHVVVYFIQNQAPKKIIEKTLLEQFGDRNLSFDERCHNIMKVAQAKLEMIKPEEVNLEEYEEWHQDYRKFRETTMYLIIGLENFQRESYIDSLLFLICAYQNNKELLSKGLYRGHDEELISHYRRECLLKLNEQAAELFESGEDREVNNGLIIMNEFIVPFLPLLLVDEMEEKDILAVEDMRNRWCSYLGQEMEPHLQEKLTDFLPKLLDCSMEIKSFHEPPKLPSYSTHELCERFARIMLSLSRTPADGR
Procedure, shortened: as §1

[4] = molecular target: T3, USP28 (UniProt Q96RU2)
T3 sequence (whole entry): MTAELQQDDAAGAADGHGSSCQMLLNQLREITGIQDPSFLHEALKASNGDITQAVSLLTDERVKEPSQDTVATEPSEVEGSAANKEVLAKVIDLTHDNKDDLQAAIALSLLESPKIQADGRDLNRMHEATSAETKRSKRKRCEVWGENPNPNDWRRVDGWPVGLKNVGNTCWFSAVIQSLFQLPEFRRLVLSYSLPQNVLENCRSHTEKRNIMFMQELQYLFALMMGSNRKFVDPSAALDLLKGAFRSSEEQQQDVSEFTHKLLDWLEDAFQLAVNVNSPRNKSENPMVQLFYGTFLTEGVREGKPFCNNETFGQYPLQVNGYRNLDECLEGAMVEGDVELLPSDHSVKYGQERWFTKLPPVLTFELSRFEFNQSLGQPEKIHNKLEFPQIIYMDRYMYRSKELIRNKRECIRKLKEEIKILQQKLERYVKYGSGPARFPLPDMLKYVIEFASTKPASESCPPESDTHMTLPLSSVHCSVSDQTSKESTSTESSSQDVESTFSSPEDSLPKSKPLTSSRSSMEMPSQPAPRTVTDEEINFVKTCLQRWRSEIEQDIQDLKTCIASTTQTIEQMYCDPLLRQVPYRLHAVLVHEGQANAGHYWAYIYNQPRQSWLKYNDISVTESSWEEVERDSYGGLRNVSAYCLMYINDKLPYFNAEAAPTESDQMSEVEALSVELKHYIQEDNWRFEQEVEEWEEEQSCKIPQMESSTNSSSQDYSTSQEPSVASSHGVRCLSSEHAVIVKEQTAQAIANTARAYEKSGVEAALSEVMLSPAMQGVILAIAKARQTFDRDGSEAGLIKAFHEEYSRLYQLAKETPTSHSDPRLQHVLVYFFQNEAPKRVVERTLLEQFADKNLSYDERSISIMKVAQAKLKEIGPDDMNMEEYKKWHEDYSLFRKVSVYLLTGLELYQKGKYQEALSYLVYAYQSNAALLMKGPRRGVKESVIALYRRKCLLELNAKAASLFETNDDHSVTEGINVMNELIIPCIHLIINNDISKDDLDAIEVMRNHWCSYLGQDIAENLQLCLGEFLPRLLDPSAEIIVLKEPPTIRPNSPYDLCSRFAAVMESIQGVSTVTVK
Procedure, shortened: as §1

Measured: log2 ratio of Biotin-Ahx-Ub-VS probe labelling

CN(CCc1ncc(Br)cn1)C(=O)CCl.Cl
inactive: [1] -0.155 | [2] -0.487 | [3] -0.445 | [4] -0.622

From the supplement of paper PMC11732987, “Enantioselective OTUD7B fragment discovery through chemoproteomics screening and high-throughput optimisation” (Communications Chemistry, 2025)
